Only some compounds are listed: those with a hit (about 21% of all), similar ones and a draw of the others.
CYP2C19 inh – blockers of cytochrome P450 2C19 activity – biochemical, luminescence, ADME assay, primary screen | CYP2C19 Supersomes, luciferin-H EGE luminescence, 30 min | 96,000 tested, 21% active | P33261 | inhibition, % at 5 µM;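 active means CYP2C19 inhibition above a set limit at 5 µM in the primary screen, cut at about 50% in these data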
CYP2C19 act – human CYP2C19 activators, primary screen, biochemical, luminescence; recombinant CYP2C19, luciferin-H EGE luminescence; hits give high values; 0 = fully inhibited enzyme, 1 = untreated enzyme; activation factor at 5 µM; 96,000 tested, under 10 active;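 active means activation factor of at least 2 at 5 µM in the primary screen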
MRP reversal – reversal of MRP1-mediated doxorubicin resistance, primary screen, H69AR cells, doxorubicin co-treatment; H69AR cells + 2 uM doxorubicin, CellTiter-Glo, 72 h; differential viability (reversal), % at 10 µM; 85,000 tested, 0.04% active;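 active means viability drop by adding the cancer drug above about 55%, with treated viability meeting a 40% cutoff, limit read from the data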;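 further: larger differential means the compound sensitizes cells more to doxorubicin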
CYP2C9 act – human CYP2C9 activators, primary screen, biochemical, luminescence; Cytochrome P450 2C9 (Homo sapiens), P11712; recombinant CYP2C9, luciferin-H conversion; hits give high values; factor 1 = untreated enzyme, 0 = blocked; activation factor at 5 µM; 96,000 tested, 1.4% active; AID 1024, 2008;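 active means activation factor of 2 or more for CYP2C9 at a 5 µM dose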
Target sequence (P11712 whole entry, looked up): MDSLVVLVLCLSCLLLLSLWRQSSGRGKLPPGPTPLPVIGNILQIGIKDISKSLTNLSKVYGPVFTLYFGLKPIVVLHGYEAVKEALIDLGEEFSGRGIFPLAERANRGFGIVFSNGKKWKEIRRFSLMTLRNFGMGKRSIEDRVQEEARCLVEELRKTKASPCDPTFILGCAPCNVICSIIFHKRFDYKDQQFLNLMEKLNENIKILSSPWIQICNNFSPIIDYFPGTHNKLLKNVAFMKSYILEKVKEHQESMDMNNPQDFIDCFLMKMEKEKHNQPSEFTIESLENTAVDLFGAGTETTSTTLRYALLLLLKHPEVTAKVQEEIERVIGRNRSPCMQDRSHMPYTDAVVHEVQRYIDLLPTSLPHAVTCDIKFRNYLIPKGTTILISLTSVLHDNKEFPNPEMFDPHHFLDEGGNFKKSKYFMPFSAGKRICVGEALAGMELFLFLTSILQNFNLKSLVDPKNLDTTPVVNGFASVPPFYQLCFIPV
MRP-1 activ – H69AR viability gain despite doxorubicin, primary screen, MRP-1 activator project, H69AR cells, CellTiter-Glo. viability rescue. viability increase, % at 10 µM. 140,000 tested, 0.61% active. AID 799, 2007;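 active means viability gain under doxorubicin at or above a set limit, the compound median plus 3 SD, cut at about 4.7% in these data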;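 further: MRP-1 overexpressing cells given doxorubicin 25 µM after compound pretreatment; 18-22 h compound pretreatment then 72 h with doxorubicin before readout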
CYP2C9 inh – blockers of cytochrome P450 2C9 activity – biochemical, luminescence, ADME assay, primary screen. CYP2C9 Supersomes, luciferin-H conversion. 96,000 tested, 20% active. inhibition, % at 5 µM;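 active means blocking of liver enzyme CYP2C9 beyond about 50% at 5 µM, limit read from the data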
A number is an active result; . = inactive; / = not tested or not shown.

SMILES	CYP2C19 inh	CYP2C19 act	MRP reversal	CYP2C9 act	MRP-1 activ	CYP2C9 inh
Cc1ccccc1-n1c(C)cc(/C=N/NC(=O)c2ccncc2)c1C	.	.	/	.	.	51.2
CS(=O)(=O)N(CC(=O)Nc1cccc(F)c1)Cc1ccccc1	91	.	.	.	.	82
CN(C)/C=N/c1sc2c(c1C#N)CCC2	67	.	.	.	.	.
CCC(=O)Nc1nc(-c2ccc3c(c2)OCCO3)cs1	.	.	.	.	.	.
CC(C)(C)C(=O)N1CCN(c2c(Cl)cccc2[N+](=O)[O-])CC1	64.8	.	/	.	.	85.2
CCOC(=O)CN1C(=O)C(O)=C(C(C)=O)C1c1ccc(F)cc1 (stereo unspecified)	.	.	/	.	.	.
C/C(CC(=O)Nc1c(C)cc(C)cc1C)=N\NC(=O)OC(C)(C)C	/	/	/	/	.	/
CCc1cc2cc(C(=O)N3CCN(Cc4ccccc4)CC3)sc2s1	.	.	.	.	.	.
O=S(=O)(NCc1cc(-c2ccccc2)no1)c1ccc(Cl)cc1	78	.	/	.	.	.
O=C1Oc2ccccc2C2(O)C3CCCCCC3C12 (stereo unspecified)	95	.	/	.	.	.
COc1ccccc1Nc1ncnc2ccc(C)cc12	.	.	.	.	.	.
CCn1cc(Br)c(C(=O)Nc2cccc(SC)c2)n1	81.1	.	.	.	.	.
CN1/C(=C/C2CC(=O)N(c3ccc([N+](=O)[O-])cc3)C2=O)C(C)(C)c2ccccc21 (stereo unspecified)	79.8	.	.	.	.	.
Cc1ccccc1N(CC(=O)Nc1ccc(F)cc1)S(C)(=O)=O	89	.	.	.	.	.
NC(=O)c1ccccc1NC(=O)CS(=O)(=O)Cc1ccccc1	.	.	.	.	.	.
CC(=O)c1cccc(NC2c3ncccc3C(=O)N2Cc2ccco2)c1 (stereo unspecified)	83.0	.	.	.	.	.
CCOC(=O)c1c(C)oc2ccc(NS(=O)(=O)c3cccs3)cc12	63.6	.	.	.	.	78.9
O=C(NCCSCc1ccccc1)c1ccc(C2SCC(=O)N2Cc2ccccc2)cc1 (stereo unspecified)	92	.	.	.	.	97
CCSc1cc(C2C(C(=O)OC)=C(C)NC3=C2C(=O)CCC3)c(C)o1 (stereo unspecified)	.	.	/	.	.	.
Cn1c(=O)[nH]c(=O)c2c1nc(N(CCO)Cc1ccccc1)n2CCCc1ccccc1	.	.	.	.	.	65
COc1cc(NS(=O)(=O)c2ccc(NC(=O)COc3ccc(C)cc3C)cc2)nc(OC)n1	.	.	.	.	.	69
COC(=O)c1[nH]c2c(c1C)C(=O)CC(c1ccc(C)cc1)C2 (stereo unspecified)	.	.	.	.	.	.
C/C(Cn1nc([N+](=O)[O-])cc1C)=N\NC(=O)COc1c(Cl)cc(Cl)cc1Cl	/	/	/	/	.	/
COc1ccc(NS(=O)(=O)c2cccc3cccnc23)cc1	/	/	.	/	.	/
O=C(CCC(=O)c1ccc(F)cc1)Nc1cc(Cl)cc(Cl)c1	52.2	.	/	.	.	.
SMILES	CYP2C19 inh	CYP2C19 act	MRP reversal	CYP2C9 act	MRP-1 activ	CYP2C9 inh
Clc1ccc(CSc2nnc(-c3ccncc3)o2)c(Cl)c1	80.7	.	.	.	.	70.4
O=C(CCCCCn1c(SCc2ccncc2)nc2ccccc2c1=O)NCc1ccco1	/	/	.	/	.	/
Cc1ccc(C(=O)O/N=C/c2c(C(F)(F)F)nn(C)c2Sc2ccc(Cl)cc2)cc1	.	.	.	.	.	80
O=C(CSc1nnc(-c2ccco2)n1-c1ccccc1)N1CCOCC1	.	.	.	.	.	.
O=C1[C@H]2[C@@H](C(=O)N1c1cc(Cl)cc(Cl)c1)[C@]1(C(=O)Nc3ccccc31)N1CCC[C@@H]21	52	.	.	.	.	90
COc1ccc(Cl)cc1-n1c(C)ccc1C	/	/	/	/	.	/
N#CC1=C(N)Oc2cc(N)ccc2C1C1CC=CCC1 (stereo unspecified)	89.2	.	.	.	.	75.9
Cc1cc2nc(C)c(Cc3ccccc3)c(=O)n2[nH]1	.	.	.	2.3	.	.
Cn1c2ccccc2c2cc(C(=O)N3CCOCC3)sc21	.	.	/	2.5	.	.
COc1ccc(-c2nnc(SCC(=O)NCc3cccs3)n2CC(C)C)cc1	51	.	.	.	.	65
Cc1onc(-c2c(F)cccc2Cl)c1C(=O)Nc1sc2c(c1C(N)=O)CCC2	.	.	.	.	.	74.5
O=C(CCc1ccccc1)Nc1ccc(F)cc1F	60	.	.	.	.	.
Nc1c(-c2ccccc2)cnn1-c1ccc(C(=O)O)cc1	.	.	.	.	.	.
Cc1ccc(C(C)C)cc1OCCCCN1CCCC1	/	/	/	/	.	/
Cc1ccc(NC(=O)C2CC(=O)N(Cc3ccccc3)C2)cc1S(=O)(=O)N1CCCCCC1 (stereo unspecified)	/	/	/	/	.	/
COc1ccc(S(=O)(=O)NCc2ccccc2Cl)cc1OC	95	.	.	2.3	.	.
S=c1[nH]nc(-c2ccco2)n1/N=C/c1ccc(Cl)cc1	/	/	/	/	.	/
COC(=O)c1sc(NC(=O)Cc2cccs2)nc1C	.	.	.	.	.	57.4
COc1ccc(CNC(=O)COC(=O)CCOc2ccccc2)cc1	/	/	/	/	.	/
CC1(C(=O)NC2CCCCCC2)CCC(=O)N1Cc1ccc2c(c1)OCO2 (stereo unspecified)	.	.	.	.	.	.
CCC1CCc2c(sc3nc(SCC(=O)NCc4ccco4)n(-c4ccccc4)c(=O)c23)C1 (stereo unspecified)	/	/	.	/	.	/
COc1ccc(-c2cn3cccnc3n2)cc1F	/	/	/	/	.	/
CCOC(=O)C(NCc1ccccc1OC)(NC(=O)c1ccccc1)C(F)(F)F (stereo unspecified)	.	.	.	.	.	63
Cc1ccc(C)c(-c2cc(C(=O)NCc3cccs3)c3ccccc3n2)c1	.	.	/	.	.	52
Cc1ccc2[nH]cc(CCNC(=O)Nc3ccccc3)c2c1	97.1	.	.	.	.	53.5
Cn1c(SCC(=O)c2ccc(F)cc2)nnc1-c1ccccc1N	75	.	.	.	.	.

High-throughput results as filed in PubChem BioAssay.
